Screening results from PubChem BioAssay.
This is a sample that favours compounds with a hit; in the whole collection about 6.2% have one here.
HT1080-NT tox – kills 2HG-producing HT-1080-NT fibrosarcoma cells; 1.6% of 360,000 active; AID 686970; Potency, µM (doses to about 46.1 µM), for inactives: top-dose activity, negative = less viability, usual class: cytotoxic; HT-1080-NT fibrosarcoma viability, CellTiter-Glo ATP luminescence, 48 h;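 note: NT is the 2HG producing partner of a matched IDH1 knockdown line; 0% = DMSO-treated cells and -100% = media-only wells without cells; nearly all actives have a fitted effect of over 55% in size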
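750 cells/well, RPMI + 5% FBS; 2 h settle, compound pin-transfer, 48 h at 37 degrees C. CellTiter-Glo 10 min RT, luminescence. Normalized to DMSO and media-only wells.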
KB-V1 MDR tox – kills drug-selected multidrug resistant KB-V1 cells; KB-V1 MDR cells viability, CellTiter-Glo, 72 h; Potency, µM (top dose mostly 46.1 µM), usual class: cytotoxic; 3.4% of 400,000 active; AID 1347076; note: % is set by controls: 0 for no effect and ±100 for the full control effect; nearly all actives have a fitted effect of over 60% in size
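KB-V1, DMEM (no phenol red) + 10% FBS; cpd pin-transferred, titration series; 72 h, 37 degrees C; CellTiter-Glo, luminescence. Data normalized, curve-fit.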
KB-3-1 cytotox – kills parental KB-3-1 adenocarcinoma cells; 1.4% of 400,000 active; Potency, µM (series often up to 46.1 µM), usual class: cytotoxic; KB-3-1 viability, CellTiter-Glo ATP luminescence, 72 h; note: % is set by controls: 0 for no effect and ±100 for the full control effect; nearly all actives have a fitted effect of over 60% in size
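Parental KB-3-1 adenocarcinoma cells in phenol-red-free DMEM with 10% FBS were pin-treated with compounds at several concentrations, incubated 72 h at 37 °C, and viability read by CellTiter-Glo luminescence; concentration-effect curves were fitted after normalization.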
HT1080 IDH1KD tx – HT-1080 IDH1 knockdown cell toxicity (counter line); HT-1080 IDH1 knockdown viability, ATP luminescence, 48 h; Potency, µM (top dose mostly 46.1 µM), for inactives: top-dose activity, negative = toxicity, most hits filed as cytotoxic; 2% of 360,000 active; AID 686971;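 note: 0% = DMSO wells and -100% = cell-free medium wells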
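Viability of IDH1-knockdown HT-1080 fibrosarcoma cells was assessed by CellTiter-Glo after 48 h at 37 °C with titrated compound; concentration-effect curves were classified by fit quality and response size.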
S2 tox – reduces viability in counter-screen for ATXN expression inhibitors. S2 cells (HEK-293 line with an ATXN2-luciferase reporter) viability, CellTiter-Fluor protease fluorescence, 24 h. 0.49% of 400,000 active. Potency, µM (top dose mostly 56.7 µM), actives largely listed as cytotoxic; note: nearly all actives have a fitted effect of over 40% in size
ATXN2 expr inh – reduces ATXN2 reporter expression in HEK-293 cells; HEK-293 ATXN2-luciferase reporter, luminescence, 24 h; Potency, µM (top dose mostly 57 µM), without a hit: at the highest dose activity change, negative = inhibition, usual class: inhibitors; 0.72% of 360,000 active; AID 1745845; note: % is set by controls: 0 for no effect and ±100 for the full control effect; nearly all actives have a fitted effect of over 55% in size
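ATXN2-luciferase reporter cells (luciferase flanked by upstream and downstream ATXN2 gene portions) were treated 24 h at 37 °C with compounds at up to 57 uM. SteadyGlo luminescence gave expression; GF-AFC fluorescence gave viability.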
* hit, by the source's call; [ ] = remark or other dose. Calls come from the whole dose curve; as a rule, active = well fitted curve in the direction sought with a large enough effect; inconclusive = small, poorly fitted or top-dose-only effect, or another doubt; inactive = no such curve, though single readings can be large; an effect the other way counts as inactive or inconclusive. Potency is the fitted concentration of half-maximal effect.

`CO[C@H]1C=CC=C(C)C(=O)NC2=CC(=O)C(NCCN(C)C)=C(C[C@@H](C)C[C@H](OC)[C@@H](O)[C@@H](C)C=C(C)[C@@H]1OC(N)=O)C2=O` gave ATXN2 expr inh 0.0769µM*.
Screening O=S(=O)(/C(=C/c1ccc(C(F)(F)F)cc1)c1nc2ccccc2[nH]1)c1ccccc1 returned HT1080-NT tox 2.59µM*, KB-V1 MDR tox inactive, KB-3-1 cytotox 5.17µM*, HT1080 IDH1KD tx 4.61µM*, S2 tox 26.7µM* and ATXN2 expr inh inconclusive.
For O=c1c2cc3c(cc2n(Cc2cccc(F)c2)c(=O)n1Cc1nc(-c2ccccc2)no1)OCO3 the results were KB-V1 MDR tox inactive, KB-3-1 cytotox inactive, S2 tox inactive and ATXN2 expr inh 7.0%.
C=CCc1cccc(/C=N/NC(=O)C(=O)Nc2ccc(C)cc2)c1O was read as HT1080-NT tox -9.9%, KB-V1 MDR tox inactive, KB-3-1 cytotox inactive, HT1080 IDH1KD tx -17.4% and ATXN2 expr inh 3.7%.
CN1CCN(c2nc3c(c(=O)n(C)c(=O)n3C)n2Cc2cccc(Br)c2)CC1 was read as HT1080-NT tox -4.8%, KB-V1 MDR tox inactive, KB-3-1 cytotox inactive, HT1080 IDH1KD tx -4.1%, S2 tox inactive and ATXN2 expr inh -26.6%.
Screening COc1ccccc1CNc1nc(NCCOc2ccccc2)c2sccc2n1 returned HT1080-NT tox inconclusive, KB-V1 MDR tox 20.6µM*, KB-3-1 cytotox inconclusive, HT1080 IDH1KD tx inconclusive, S2 tox inconclusive and ATXN2 expr inh inconclusive.
CO/N=C(/CNC(=O)c1cccc(Cl)c1)c1ccc(Cl)cc1 was read as HT1080-NT tox -3.8%, KB-V1 MDR tox 23.1µM*, KB-3-1 cytotox inactive, HT1080 IDH1KD tx -30.0%, S2 tox inactive and ATXN2 expr inh -20.6%.
`CCN(CC)C(=O)[C@H]1CC(CC(=O)NC/C=C(\C)CCC=C(C)C)C(=O)N2CCc3c([nH]c4ccc(OC)cc34)[C@]12C` (stereo not given in full) gave HT1080-NT tox inconclusive, KB-V1 MDR tox inconclusive, KB-3-1 cytotox inconclusive, HT1080 IDH1KD tx 16.4µM*, S2 tox 25.1µM* and ATXN2 expr inh inconclusive.
`COc1ccc(-c2cc(-c3cc(F)ccc3O)[nH]n2)cc1OC` gave HT1080-NT tox -0.2%, KB-V1 MDR tox inactive, KB-3-1 cytotox inactive, HT1080 IDH1KD tx inconclusive, S2 tox inactive and ATXN2 expr inh 98.7%.
Screening Cn1c(-c2ccc3c(c2)OCO3)cc(=O)c2ccccc21 returned HT1080-NT tox -5.4%, KB-V1 MDR tox inactive, KB-3-1 cytotox inactive, HT1080 IDH1KD tx -0.3%, S2 tox inactive and ATXN2 expr inh -3.2%.
For CC(C)(C)c1ccc(C(=O)NC(=S)NNC(=O)c2cccs2)cc1 the results were HT1080-NT tox inconclusive, KB-V1 MDR tox inconclusive, KB-3-1 cytotox 2.59µM*, HT1080 IDH1KD tx inconclusive, S2 tox inactive and ATXN2 expr inh 9.2%.
Screening Cc1cc(CNC(=O)c2cnn(-c3ncc4c(n3)-c3ccccc3CC4)c2C2CC2)on1 returned S2 tox inactive.
For CCCCCN1C(C(=O)c2ccccc2)=C(OC(=O)CC)c2ccccc2S1(=O)=O the results were KB-V1 MDR tox inactive, KB-3-1 cytotox inconclusive, S2 tox inconclusive and ATXN2 expr inh -20.0%.
For CCCC1S/C(=N/N=C/c2ccc(C)cc2)N(Cc2ccc(OC)cc2)C1=O (stereo not given) the results were HT1080-NT tox -0.8%, KB-V1 MDR tox 13µM*, KB-3-1 cytotox inconclusive, HT1080 IDH1KD tx -1.2%, S2 tox inactive and ATXN2 expr inh -10.0%.
Cc1ccc(C=Nc2ccccc2C(N)=O)s1 was read as HT1080-NT tox 5.17µM*, KB-V1 MDR tox inactive, KB-3-1 cytotox 23.1µM*, HT1080 IDH1KD tx 3.26µM*, S2 tox inconclusive and ATXN2 expr inh 12.3%.
`COc1ccc(-n2ncc(Cl)c(Cl)c2=O)cc1` gave HT1080-NT tox 4.61µM*, KB-V1 MDR tox inconclusive, KB-3-1 cytotox 5.17µM*, HT1080 IDH1KD tx 8.2µM*, S2 tox 3.77µM* and ATXN2 expr inh inconclusive.
`CNC(=O)C1(C)Cc2c(-c3ccc4c(c3)OCO4)ccnc2O1` (stereo not given) gave HT1080-NT tox 18.7%, KB-V1 MDR tox inactive, KB-3-1 cytotox inactive, HT1080 IDH1KD tx 6.4%, S2 tox inactive and ATXN2 expr inh 3.4%.
For O=C(Cc1csc(Nc2nc(=S)[nH]c3ccccc23)n1)NCCCN1CCN(c2ccccc2F)CC1 the results were HT1080-NT tox 20.6µM*, KB-V1 MDR tox 14.6µM*, KB-3-1 cytotox inconclusive, HT1080 IDH1KD tx 20.6µM* and ATXN2 expr inh inconclusive.
Screening Cc1nc([N+](=O)[O-])cn1-c1ccc([N+](=O)[O-])cc1 returned S2 tox inactive and ATXN2 expr inh 4.9%.
For COc1ccc(N2CCN(C(=O)c3ccc(S(=O)(=O)N4CCOCC4)cc3)CC2)cc1 the results were HT1080-NT tox 5.2%, KB-V1 MDR tox 16.4µM*, KB-3-1 cytotox inactive, HT1080 IDH1KD tx -4.2%, S2 tox inactive and ATXN2 expr inh -2.8%.
`Cc1ccc(C(c2sc3nc(-c4ccco4)nn3c2O)N2CCOCC2)cc1` (stereo not given) gave KB-V1 MDR tox inactive, KB-3-1 cytotox inactive, S2 tox inactive and ATXN2 expr inh 8.4%.
`COC(=O)C(Cc1cnc(Cl)s1)(C(=O)OC)c1ccc([N+](=O)[O-])cc1[N+](=O)[O-]` gave HT1080-NT tox -3.2%, KB-V1 MDR tox inconclusive, KB-3-1 cytotox inconclusive, HT1080 IDH1KD tx -0.6%, S2 tox inactive and ATXN2 expr inh -17.2%.
For O=C(CNC(=O)C(c1ccccc1)c1ccccc1)OCC(=O)c1cccc2ccccc12 the results were KB-V1 MDR tox inactive and KB-3-1 cytotox inactive.
`COc1ccc(Cn2nnnc2C(C(C)C)N2CCN(c3ccccc3OC)CC2)cc1` (stereo not given) gave HT1080-NT tox -17.8%, KB-V1 MDR tox inconclusive, KB-3-1 cytotox 18.4µM*, HT1080 IDH1KD tx -0.9%[9.24 µM], S2 tox inconclusive and ATXN2 expr inh -5.1%.
For Cc1cc(C)cc(N2C(=O)CS(=O)(=O)C23C(=O)N(Cc2ccccc2)c2ccccc23)c1 (stereo not given) the results were KB-V1 MDR tox inconclusive, KB-3-1 cytotox inactive, S2 tox inactive and ATXN2 expr inh 8.4%.
